# Results filed as inconclusive are left out. Entries that show only a call come without a potency. Calls of active or inactive are those of the source. The call rests on the fitted dose curve.
# Assay: qHTS assay for small molecule agonists of the p53 signaling pathway - cell viability (AID 651633); further: nearly all actives have a fitted effect of over 30% in size
# Conditions: p53RE-bla HCT-116 viability, ATP luminescence, 16 h; series mostly up to 83.3 µM
# From the text: National Center for Advancing Translational Sciences [NCATS]
# NIH Chemical Genomics Center [NCGC]
# U.S. Environmental Protection Agency [EPA]
# National Institutes of Environmental Health Sciences [NIEHS]
# National Toxicology Program [NTP]
# U.S. Food and Drug Administration [FDA]
# p53, a tumor suppressor protein, is activated following cellular insult, including DNA damage and other cellular stresses. The activation of p53 regulates cell fate by inducing DNA repair, cell cycle arrest, apoptosis, or cellular senescence. The activation of p53, therefore, is a good indicator of DNA damage and other cellular stresses. […] The activation of the reporter gene under culture conditions can be detected by fluorescence intensity. This cell line was used to screen the Tox21 compound library in a 1536-well plate format and to identify agonists that activate the p53 signaling pathway.
# Tox21 Assay Protocol Summary:
# The p53RE-bla cells were dispensed at 4,000 cells/5 ul/well in 1536-well black wall/clear bottom plates using a Multidrop dispenser. After the assay plates were incubated at a 37 C/5% CO2 incubator for 5 hours, 23 nL of compounds dissolved in DMSO, positive controls or DMSO only was transferred to the assay plate by a pin tool. The plates were incubated at 37 C for 16 hours. After 1 uL of LiveBLAzerTM B/G FRET substrate was added using a Flying Reagent Dispenser, the plates were incubated at room temperature for 2 hours, and fluorescence intensity was measured by an Envision plate reader.
# For cell viability readout that measures cytotoxicity, 4 ul/well of CellTiter-Glo reagent was added into the assay plates using a Flying Reagent Dispenser. After 30 min incubation at room temperature, the luminescence intensity in the plates was measured using a ViewLux plate reader.
# Potency means the concentration at half of the fitted maximal effect.
row,SMILES,Potency
1,CCOC(=O)C(Cl)C(C)=O (stereo not given),inactive
2,Clc1cc(Cl)c(Cl)c(Cl)c1,inactive
3,O=S1OC[C@@H]2[C@H](CO1)[C@]1(Cl)C(Cl)=C(Cl)[C@@]2(Cl)C1(Cl)Cl (stereo not given in full),61.1 µM (active)
4,COC(C)(C)CCC[C@H](C)C/C=C/C(C)=C/C(=O)OC(C)C,61.1 µM (active)
5,CCOP(=O)(OCC)O/C(=C/Cl)c1ccc(Cl)cc1Cl,inactive
6,CC(=O)[C@H]1CC[C@H]2[C@@H]3CC[C@H]4C[C@](C)(O)CC[C@]4(C)[C@H]3CC[C@]12C,inactive
7,CCOc1nc(F)cc2nc(S(=O)(=O)Nc3c(Cl)cccc3Cl)nn12,inactive
8,CC(O)(CS(=O)(=O)c1ccc(F)cc1)C(=O)Nc1ccc(C#N)c(C(F)(F)F)c1 (stereo not given),inactive
9,C=CCN1CC[C@]23c4c5ccc(O)c4O[C@H]2C(=O)CC[C@@]3(O)[C@H]1C5,inactive
10,COC(N)=O,inactive
11,NC(=O)C(Cl)(Cl)Cl,inactive
12,C=CC(=O)OC(C)(C)C,inactive
13,CCCC(=O)Cl,inactive
14,CC(c1ccc(O)cc1)(c1ccc(O)cc1)c1ccc(O)cc1,6.86 µM (active)
15,O=C(O)C(F)(F)C(F)(F)C(F)(F)C(F)(F)C(F)(F)C(F)(F)C(F)(F)C(F)(F)C(F)(F)C(F)(F)F,inactive
16,CCCN(CC1CC1)c1c([N+](=O)[O-])cc(C(F)(F)F)cc1[N+](=O)[O-],inactive
17,O=C(O)CC(Cl)C(=O)O (stereo not given),inactive
18,O=C(O)c1ccccc1C(=O)Nc1cccc2ccccc12,inactive
19,C=CCCl,inactive
20,O=C(CBr)OCc1ccccc1,inactive

row,SMILES,Potency
1,Clc1ccc(C(OCCN2CCCCC2)c2ccccc2)cc1 (stereo not given),inactive
2,C#CCOC(C(=O)OCCN(C)C)(c1ccccc1)c1ccccc1,inactive
3,COCC(C)N(C(=O)CCl)c1c(C)csc1C (stereo not given),inactive
4,N#CCc1ccccc1,inactive
5,Cc1ccccc1C(=O)Nc1cccc(OC(C)C)c1,inactive
6,CC(C)=CCOc1c2occc2cc2ccc(=O)oc12,inactive
7,C[C@H]1CNCCc2ccc(Cl)cc21,inactive
8,O=C(NCc1cccnc1)Nc1ccc([N+](=O)[O-])cc1,inactive
9,O=C(O)COc1ccc(Cl)cc1,inactive
10,CC[C@H]1C[C@H]2[C@@H]3CCC4=CC(=O)CC[C@@H]4[C@H]3CC[C@]2(C)[C@H]1O,inactive
11,CCOP(=S)(OCC)SCn1nnc2ccccc2c1=O,27.3 µM (active)
12,NCCCNCCCN,inactive
13,CCOP(=O)(OCC)Oc1ccc([N+](=O)[O-])cc1,inactive
14,C=C(C#N)CCC#N,inactive
15,CCc1ccc(C(=O)NN(C(=O)c2cc(C)cc(C)c2)C(C)(C)C)cc1,inactive
16,CC(C)(Cl)[N+](=O)[O-],inactive
17,CCCCN=C=O,inactive
18,N#C/C(N)=C(/N)C#N,inactive
19,Cn1sc(Cl)cc1=O,inactive
20,O=C(Nc1ccccc1)Nc1cnns1,inactive
